Screening data (PubChem BioAssay)
FMDV RLuc: FMDV antiviral activity by Renilla signal. FMDV replicon cells, Renilla luciferase signal. Potency, µM (highest dose often 57.5 µM), actives largely listed as inhibitors. 120,000 compounds, 0.32% hits; also: nearly all actives have a fitted effect of over 55% in size
FMDV antiviral: FMDV antiviral activity by firefly signal | FMDV antiviral cell assay, firefly luciferase signal | Potency, µM (titrated, usually from 57.5 µM), usual class: inhibitors | 120,000 compounds, 0.23% hits | AID 1745856; also: nearly all actives have a fitted effect of over 60% in size
Of the large screens only hits and unclear results are named; the others gave an inactive call. Only some compounds are listed: those with a hit (about 0.45% of all), similar ones and a draw of the others. Calls follow the shape of the full dose curve.

Cc1ccc(/C(=N\NC(=O)C(C)C)c2ccccc2)cc1	none
O=C(c1ccccc1)C1CCCN1C(=O)C(F)(F)F (stereo not drawn)	none
CC(C)C(NC(=O)c1cccc(Cl)c1)C(C)C	none
CCOC(=O)c1oc2cc(OS(C)(=O)=O)ccc2c(=O)c1-c1ccc(Br)cc1	none
CCOc1ccc2nc(NC(=O)CS(=O)(=O)c3ccc(Cl)cc3)sc2c1	FMDV RLuc inconclusive, FMDV antiviral 8.9µM
CCc1ccc(OCC(=O)Nc2ccc(OC)cc2OC)c(-n2cnnc2)c1	none
CCc1nc2ccccc2n1CCCCOc1ccccc1C	FMDV RLuc inconclusive, FMDV antiviral 11µM
COc1ccc2c(c1)c(C(C)=O)c(C)n2Cc1ccccc1	FMDV RLuc inconclusive, FMDV antiviral 20µM
Cc1ccccc1CN1CCC(C(=O)O)CC1	none
CC/C(=N\O)c1ccc(O)c(OC)c1	none
CCN1CCN(C(C(=O)O)c2c[nH]c3cc(NC(=O)c4ccccc4)ccc23)CC1 (stereo not drawn)	FMDV antiviral 12.6µM
O=C(O)c1cccc(-c2noc(-c3ccccc3F)n2)c1	FMDV antiviral 2.5µM
CC(C)(C)c1ccc(NC(=O)c2ccc(CN3CCCC3=O)cc2)cc1	FMDV RLuc 22.4µM, FMDV antiviral inconclusive
O=C(CCCCCn1c(=O)c2sccc2n(Cc2ccc(Cl)cc2)c1=O)NCc1ccc2c(c1)OCO2	none
CCOc1ccc(Nc2oc(-c3ccccc3)nc2C#N)cc1	none
CC(C)n1ncc2cc(NC(=O)c3cc(S(=O)(=O)N4CCCCC4)ccc3N3CCCC3)cnc21	none
O=S(=O)(O)CCl	none
Cc1ccc(CN(Cc2cc(=O)n3[nH]c(-c4cccc(C)c4)cc3n2)CC(C)C)cc1	FMDV RLuc 25.1µM, FMDV antiviral inconclusive
CCC(C)NC(=O)N(C)C1CCN(c2ccc(Cl)cc2)CC1 (stereo not drawn)	FMDV RLuc 13µM, FMDV antiviral inconclusive
CCCCc1c(C)[nH]c2ccccc2c1=O	none
CCc1nc2ccccc2c(C(=O)OCC(=O)NC(N)=O)c1C	none
Cc1ccc2nc(-c3ccc(NC(=O)COc4ccccc4C(C)(C)C)cc3)sc2c1	none
COC(=O)c1ccc(COc2ccc3c(=O)c(-c4ccccc4OC)c(C)oc3c2)cc1	FMDV antiviral 1µM
Cc1nc(/C=C/C(=O)N2CCN(c3cccc(C(F)(F)F)c3)CC2)cs1	FMDV RLuc 20µM, FMDV antiviral inconclusive
CCN1CCN(C(C(=O)O)c2c[nH]c3ccc(NC(=O)c4ccccc4)cc23)CC1 (stereo not drawn)	none
COC(=O)c1ccc([C@H]2Nc3ccc(S(=O)(=O)Nc4ccc(F)cc4)cc3[C@H]3C=CC[C@H]32)cc1	none
COc1cccc(N2CCN(c3ncc4c(n3)CCN(Cc3ccc(Br)cc3)C4)CC2)c1	FMDV RLuc 4µM, FMDV antiviral 7.1µM
Cc1cc(N2CCOCC2)nc(N2CCN(C(=O)Nc3ccccc3)CC2)n1	none
Cc1ccc(CN(C)Cc2cc(=O)oc3ccc(C)cc23)cc1	none
Cc1oc2cc(OCC(=O)N3CCCCC3)ccc2c(=O)c1-c1ccc(Cl)cc1	none
Nc1nccnc1C(=O)NCc1cccnc1Oc1cccc(F)c1	none
Brc1ccc(-c2csc3ncnc(Sc4nnc(C5CC5)o4)c23)cc1	FMDV RLuc inconclusive, FMDV antiviral 25.1µM
O=C(O)CNC1Cc2ccccc2C1	none
COc1ccc(-n2nnnc2C2CCN(S(=O)(=O)c3ccc(F)cc3Cl)CC2)cc1	none
O=C(NC1CCCC1)c1ccc(CSc2nc3cccnc3n2Cc2ccccc2)cc1	none
CC(=O)c1ccc(Oc2nc(C)nc3c2oc2ccccc23)cc1	FMDV RLuc 2.82µM, FMDV antiviral inconclusive
COc1ccc(Nc2cc(C)nc(Nc3ccc(NC(=O)C4CCCCC4)cc3)n2)cc1	FMDV RLuc 28.2µM, FMDV antiviral inconclusive
N#Cc1c(NC(=O)c2cc(=O)c3ccccc3o2)sc2c1CCCC2	none
Cc1cc(C(=O)Cn2c(Cl)nc3c2c(=O)n(C)c(=O)n3C)c(C)n1Cc1ccc(F)cc1	none
CC1=C(C#N)C(c2cc(Br)ccc2OC(F)F)C(C#N)=C(C)N1	FMDV RLuc 28.2µM, FMDV antiviral inconclusive
CC1Cc2cc(S(=O)(=O)NCCC(=O)NCc3cccs3)ccc2N1C(=O)C1CC1 (stereo not drawn)	none
COc1cccc(C(=O)Nc2ccc(-n3nncc3-c3ccccc3)cc2)c1OC	FMDV RLuc inconclusive
Cc1cc(N2CCOCC2)nc(Nc2ccc(NC(=O)c3ccccc3)cc2)n1	none
O=C(CCc1c[nH]c2ccccc12)NCCSC(F)(F)F	none
C=CCOc1cccc(NC(=O)c2ccncc2)c1	none
Cc1nc2cc(-c3ccccc3)nn2c(C)c1CCC(=O)NCCc1ccccc1	FMDV antiviral inconclusive
CCCCNC(=O)CCc1c(C)nc2cc(-c3ccccc3)nn2c1C	FMDV antiviral 1.8µM
CC(=O)Nc1nc2n(n1)C(c1ccc(F)cc1)C=C(c1ccc(Cl)cc1)N2 (stereo not drawn)	none
CCc1ccc(CN2CCc3nc(N4CCN(c5ccccc5F)CC4)ncc3C2)cc1	none
CCOC(=O)c1c(C)[nH]c(C)c1S(=O)(=O)N1CCCC(C(=O)Nc2ccc(OC)c(Cl)c2)C1 (stereo not drawn)	none
CCc1ccc(OC(=O)c2ccc(OC)c(I)c2)cc1	none
Cc1nc(C#N)c(N2CCN(C(=O)CN3CCC(C)CC3)CC2)o1	none
COC(=O)C1(NC(=O)c2cc(Cl)ccc2Cl)CCCCCC1	none
COc1ccc(-c2nn3c(COc4ccc(C)cc4)nnc3s2)cc1OC	none
O=C(Nc1ccccc1Br)C1=C(c2ccccc2)S(=O)(=O)CCO1	FMDV RLuc inconclusive
COC(=O)C1(NC(=O)COc2cccc(F)c2)CCCCC1	none
FC(F)(F)c1cc(-c2ccco2)nc2c(-c3ccc(Cl)cc3)cnn12	none
CCCCOc1ccc(C(=O)Nc2ccc3c(c2)N(C(C)=O)CCC3)cc1	FMDV antiviral 1.26µM
CS(=O)(=O)c1ccc2nc(NC(=O)CS(=O)(=O)c3ccc(Cl)cc3)sc2c1	none
O=C(Nc1ccc(C23CC4CC(CC(C4)C2)C3)cc1)c1ccccc1Cl	none
CC(C)c1cnc2c(c1SCC(=O)c1ccc(Cl)cc1)c(=O)n(C)c(=O)n2C	FMDV RLuc 25µM
O=C(Nc1cccnc1)c1ccc(SC(F)(F)F)cc1	none
COc1ccc2c(=O)c(-c3ccc(OC)c(OC)c3)c(C(F)(F)F)oc2c1	none
Cc1ccc(C)c(Nc2cc(C(=O)NCCCN(C)C3CCCCC3)c3ccccc3n2)c1	FMDV RLuc 31.6µM
Cc1cc(N2CCOCC2)nc(Nc2ccc(NC(=O)CCc3ccccc3)cc2)n1	FMDV RLuc 3.98µM, FMDV antiviral 5.01µM
CCc1nn2c(=O)c(S(=O)(=O)Nc3cccc(F)c3)c(C)nc2s1	none
CCn1c(CCc2cccc(NC(=O)c3ccc(C#N)cc3)c2)nc2ccccc21	FMDV RLuc 11.2µM, FMDV antiviral 14.1µM
COc1ccc(Oc2nc3c(c(=O)n(Cc4ccc(Br)cc4)c(=O)n3C)n2C)cc1	none
CCN1CCN(c2cc3c(cc2F)c(=O)c(S(=O)(=O)c2ccccc2)cn3C)CC1	none
CCC(C)NC(=O)c1ccc(N(C)C2CCCCC2)cc1 (stereo not drawn)	none
COC(=O)CCNC(=O)N1CCc2[nH]cnc2C1c1cccc(Cl)c1Cl (stereo not drawn)	none
CCN(CC)S(=O)(=O)c1cc(-c2onc(C)c2C)ccc1OC	none
Cc1cc(C)cc(C(=O)NCCc2csc(-c3ccc(C(F)(F)F)cc3)n2)c1	none
CCOC(=O)c1ccc(Oc2c(C(F)(F)F)oc3cc(O)ccc3c2=O)cc1	FMDV RLuc 25µM, FMDV antiviral inconclusive
CCc1c(C)sc2c1CCN(C(=O)Nc1ccc(F)c(Cl)c1)C2c1ccc(F)cc1 (stereo not drawn)	FMDV RLuc inconclusive, FMDV antiviral 35.5µM
CCCCCCNc1nc2c(c(=O)n(C)c(=O)n2C)n1CCC	FMDV RLuc 20µM, FMDV antiviral inconclusive
